Source: PubChem BioAssay AID1839 (Johns Hopkins Ion Channel Center, 2009)
Hit rate of the full screen: of about 2,400 compounds, about 220 (9.2%) were called active. The sample holds actives, similar compounds and a random draw of the others, so the mix is not that of the screen. Unmarked numbers belong to inactive results.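 The calls were made as follows: active = signal change above the mean of dofetilide-free buffer controls plus 3 SD, so a positive margin; inactive = the rest.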

Test: nonspecific flux effects in parental CHO-K1, confirmation, counter-screen for hERG block protection project, cell-based, CHO-K1 parental line, FluxOR thallium flux (AID 1839);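 also: compounds applied alone with no dofetilide to cells lacking hERG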
Details: CHO-K1 parental cells, FluxOR thallium flux fluorescence; at 10 µM

SMILES | signal change vs control minus 3*SD hit threshold (margin above threshold, higher = more increase)
N#Cc1ccc(-c2nc3cc(Cl)ccc3c(=O)n2O)cc1 | -29.9%
Cc1nn(-c2ccc(Cl)cc2)c2sc(C(=O)c3c(N)n(C)c(=O)n(C)c3=O)cc12 | -34.5%
O=C(COC(=O)c1cc(Br)ccc1O)Nc1cccnc1Cl | -24.7%
CC(C)COn1c(=S)[nH]c2ccccc2c1=O | -10.2%
Cc1[nH]n(-c2cccc3ccccc23)c(=O)c1/C=N/c1sc2c(c1C#N)CCC2 | -19.1%
CCOc1cc(N2CCOCC2)c(OCC)cc1NC(=O)Cn1nc(C)c([N+](=O)[O-])c1C | -22.7%
Nc1nc(O)c(N=Nc2ccc(S(N)(=O)=O)cc2)c(=O)[nH]1 | -32%
Cc1c(-c2ccccc2)sc2nc[nH]c(=S)c12 | 6.1% (active)
COc1cccc(OCC(=O)NNC(=O)C(=O)Nc2cccc(C)c2)c1 | 0.8% (active)
O=C(NC(=S)N1CCCC(C(F)(F)F)C1)c1ccc(F)cc1 (stereo unspecified) | 4.7% (active)
CCc1nccn1S(=O)(=O)c1ccc2ccc(C)cc2c1 | -33.5%
CCCCNC(=S)NNC(=O)c1ccc2c(c1)OCO2 | -29.2%
C/C(=N\NC(N)=S)c1cccnc1 | -29.6%
CC(C)N(Cc1ccccc1)C(=S)NC(=O)C1(C)CC1(Cl)Cl (stereo unspecified) | -9.7%
CCOC(=O)c1sc2ncnc(NCC(c3cccs3)N(C)C)c2c1C (stereo unspecified) | 3.3% (active)
O=C(O)c1ccc2c(c1)C(=O)N(c1cc([N+](=O)[O-])ccn1)C2=O | -24.2%
CCOC(=O)N1CCN(C(=O)CN(c2ccc(OCC)cc2)S(C)(=O)=O)CC1 | -29.2%
Cc1ccccc1-c1nnn(CC(=O)NCc2ccc3c(c2)OCO3)n1 | -37.1%
O=C(NC(=S)Nc1ccccc1)c1ccc(Br)o1 | -17.9%
CCCCC1(O)CC(C(F)(F)F)=NN1C(=O)COc1ccccc1 (stereo unspecified) | -36.4%
O=C1C2C3C=CC(C4CC34)C2C(=O)N1/N=C/c1ccc(-c2ccc(F)cc2[N+](=O)[O-])o1 (stereo unspecified) | -30.5%
C=CCn1c(=S)[nH]c2nc3c(cc2c1=O)CCCC3 | -15.7%

SMILES | signal change vs control minus 3*SD hit threshold (margin above threshold, higher = more increase)
O=C(NC(=S)N1CCN(C/C=C/c2ccccc2)CC1)c1ccc(Cl)nc1 | -22.6%
Cc1ccc(C(=O)NC(C)c2ccc(C)c(C)c2)s1 (stereo unspecified) | -19%
O=c1c2cc(Cl)ccc2nc(-c2ccc([N+](=O)[O-])cc2)n1O | 4.5% (active)
O=[N+]([O-])c1cc(S(=O)(=O)/N=C(/c2ccccc2)N2CCOCC2)ccc1Cl | -31.7%
O=c1c(O)c(-c2cccs2)oc2ccc(Cl)cc12 | 64.2% (active)
Cc1cccc(NC(=S)NC(=O)c2ccco2)c1C | 20% (active)
ON/C=N/C(=S)Nc1ncc(C(F)(F)F)cc1Cl | 6.1% (active)
O=C(NC(=S)Nc1ccccc1N1CCCCC1)c1cccs1 | -17.4%
Clc1ccc(Nc2nc3cccnc3s2)cc1 | -29.8%
Fc1cccc2sc(Nc3nc4c(F)cccc4s3)nc12 | -6.3%
CN1C(=O)/C(=N\OC(=O)c2cccc3ccccc23)c2ccccc21 | -18.7%
COc1ccc(NC(=O)c2ccc(COCC(F)(F)C(F)F)cc2)cc1 | -40.3%
C/C(=N/NC(=O)c1ccncc1)c1ccc2c(c1)OCO2 | -30.7%
O=C(NC(=S)Nc1ccc(N2CCCCC2)cc1)c1ccco1 | 9.4% (active)
N#CCCN(Cc1ccccc1)C(=S)NC(=O)c1ccccc1 | -30.7%
CCCn1c(SCC(=O)N2CCN(C(C)=O)CC2)nc2sc3c(c2c1=O)CCC3 | -6.2%
Cn1c(=O)c2c(nc(Cl)n2CC(=O)N2CCCCC2)n(C)c1=O | -27.9%
COC(=O)C1=C(C)NC2=C(C(=O)CCC2)C1c1ccc(-c2ccsc2C(=O)OC)o1 (stereo unspecified) | -17.8%
O=C(NC(=S)N1CCc2ccccc21)c1ccco1 | -18.3%
COc1ccc(-c2csc(NC(=S)NC(=O)c3ccco3)n2)cc1Br | -15.8%
Cc1ccc(C)c(NC(=S)NC(=O)c2cncc(Br)c2)c1 | -24.9%
O=C1Nc2ccc(Br)cc2C1Cc1ccccc1F (stereo unspecified) | -42.3%

SMILES | signal change vs control minus 3*SD hit threshold (margin above threshold, higher = more increase)
CCSc1nnc(NC(=O)Cn2cnc3c2c(=O)n(C)c(=O)n3C)s1 | -29.2%
COC(=O)C1=NN(C(=O)c2ccc(Cl)cc2)C(O)(c2ccccc2)C1 (stereo unspecified) | 17.7% (active)
COc1ccc(CCn2c(S)nc3ccccc3c2=O)cc1 | -22.5%
O=C(Cn1nc(-c2ccccc2)c2ccccc2c1=O)Nc1ccc(O)cc1 | -37.1%
Cc1ccc(-c2c(=O)n(O)c3ccccc3[n+]2[O-])cc1 | 15.9% (active)
O=C(c1ccc(CS(=O)c2cccc(Cl)c2)o1)N1CCCCCC1 (stereo unspecified) | -32.8%
CCOC(=O)NC(=S)Nc1ccc(C(C)(C)C)cc1Br | -0.4%
Cc1cccc(NC(=S)NC(=O)c2ccc(Br)o2)c1C | -13.6%
COc1ccc(OC)c(NC(=O)C(=S)NC2CCCCC2)c1 | -22.8%
CSC(=S)N/N=C/c1ccc(Br)cc1 | -17.6%
Cc1cc(C)n(-c2nc3sc4c(c3c(=O)[nH]2)CCCC4)n1 | -29.7%
COc1ccc(OCC(=O)Nc2c3c(nn2-c2ccc(OC)cc2)CS(=O)(=O)C3)cc1 | -14.9%
N=C1C(=O)OCC1c1cc(Cl)ccc1NC(=O)Nc1ccccc1 (stereo unspecified) | -31.4%
C=CCn1c(=S)[nH]c2sc3c(c2c1=O)CCC3 | -7.2%
COc1ccc(-c2cc(C(F)(F)F)nc(SCC(=O)NCc3cccs3)n2)cc1 | -17.2%
COc1ccc(NC(=O)CSCC(=O)Oc2c(OC)cccc2OC)cc1 | -30.4%
O=C(NC(=S)Nc1nc(-c2ccc(Br)cc2)cs1)c1ccco1 | -20.8%
CCC(C)(C)C1CCc2c(sc(NC(=O)c3ccccc3C(=O)O)c2C#N)C1 (stereo unspecified) | -7%
COc1cc(/C=N/n2cnc3scc(-c4cccs4)c3c2=O)cc(OC)c1OC | -32%
CCCCOc1ccc(-c2c(C#N)c(N)[nH]c(=S)c2C#N)cc1 | -44.5%
O=C(O)CCCCn1c(SCc2ccccc2Cl)nc2ccsc2c1=O | -18.4%
NS(=O)(=O)c1ccc(NC(=S)NCc2cccs2)cc1 | -30.2%

SMILES | signal change vs control minus 3*SD hit threshold (margin above threshold, higher = more increase)
O=c1oc2ccccc2c(Cl)c1CN1CCCCC1 | -42.9%
Cc1cccc(N/C(N)=N/c2nc(C)cc(=O)[nH]2)c1 | -33%
CON/C=N/C(=S)Nc1ncc(C(F)(F)F)cc1Cl | 16.5% (active)
Cc1cccc(C)c1NC(=O)Cn1cnc2c(=O)n(C)c(=O)n(C)c21 | -26.9%
O=C(CNC(=S)NC(=O)c1ccc(Br)o1)c1ccccc1 | -26.3%
Cc1cccc(-n2c(=S)[nH]c3sc4c(c3c2=O)CCc2ccccc2-4)c1 | -27.1%
COc1ccc(/C(C)=N/Nc2ccc(C(=O)O)cc2)c(OC)c1 | -36.2%
CC1CCC(n2c(=S)[nH]c3ccccc3c2=O)CC1 (stereo unspecified) | 23.6% (active)
CCOc1cc(N2CCOCC2)c(OCC)cc1NC(=O)CCC1CCCC1 | -19.4%
Cc1csc(NC(=S)NC(=O)c2ccccc2)n1 | -14.7%
COc1ccc(C(=O)NC(=S)N2CCC(C)CC2)cc1 | -29%
Cc1ccc(C(C)NC(=O)C2CCCC2)cc1C (stereo unspecified) | 0.7% (active)
CCC(C)n1c(=S)[nH]c2ccccc2c1=O (stereo unspecified) | -5.7%
CC1CCCCC1NC(=S)NC(=O)c1cccs1 (stereo unspecified) | 3.7% (active)
O=c1cc(-c2c(F)c(F)c(F)c(F)c2F)oc2ccccc12 | -13.6%
COc1cc(NC(=O)CSc2ncnc3sc4c(c23)CCC(C)C4)c(C(=O)O)cc1OC (stereo unspecified) | 29.8% (active)
CCC(=O)N1CCN(c2nc(CC)nc3sc4c(c23)CCCC4)CC1 | -56%
COc1ccc(-n2nc(C(=O)NCC(=O)NCc3ccc(F)cc3)c3ccccc3c2=O)cc1OC | -26.4%
CCOC(=O)C1=C(c2ccccc2)NC(=O)NC1c1ccc(OC)c(OC)c1 (stereo unspecified) | -32.6%
Oc1c(Br)cc(Br)cc1C=Nc1ccc2[nH]ncc2c1 | 11% (active)
CC(NC(=S)NC1CCCCC1)c1ccccc1 (stereo unspecified) | -19.6%
CCC1(c2ccc(Cl)cc2)NC(=S)N(c2ccc(C)c(C)c2)N1 (stereo unspecified) | 40.7% (active)

SMILES | signal change vs control minus 3*SD hit threshold (margin above threshold, higher = more increase)
CCCCSc1nnc(CCC)n1N | -30.7%
O=C(NC(=S)Nc1ccccc1)c1cccs1 | -16.6%
C=CCNc1sc(C(=O)C(C)(C)C)c(N)c1C#N | -32.1%
c1ccc(CCCNc2ncnc3nc[nH]c23)cc1 | -18.5%
Cc1cc(=O)[nH]c(=S)n1-c1ccccc1 | -38.5%
Cc1ccc(O)c(Sc2cc(C)ccc2O)c1 | -41.7%
S=C(NCCc1ccccc1)N/N=C/c1c(Cl)cccc1Cl | -34.7%
CCn1ncc(Cl)c1C(=O)NC(=S)Nc1ccccc1Br | -0.1%
Cc1nn(C(=O)CNC(=O)c2ccccc2)c(C)c1C | -23.2%
O=C1C2CC=CCC2C(=O)N1c1ccc(Cc2ccncc2)cc1 (stereo unspecified) | -16%
Fc1cccc(C2NN=C(c3ccccc3)S2)c1 (stereo unspecified) | -15.8%
O=C(NC(=S)Nc1ccccc1Cl)c1ccco1 | -7.5%
O=C(NC(=S)Nc1ccccc1)c1cncc(C#Cc2ccccc2)c1 | -27.9%
O=C(NNC(=O)c1ccc(Cl)cc1Cl)c1cnccn1 | -29%
N#Cc1ccc(-c2nc3ccc(Br)cc3c(=O)n2O)cc1 | -5.1%
Cc1ccc(N2CCN(C(=O)N3CCCC3)CC2)cc1C | -15.1%
O=C(NC(=S)NCc1ccccc1)c1ccc(Br)o1 | 39.2% (active)
CN(C(=O)CSc1ncnc2sc(-c3ccccc3)cc12)C1CCS(=O)(=O)C1 (stereo unspecified) | 24.3% (active)
